Bioassay records (PubChem)
Keap1-Nrf2 PPI: disrupts human Keap1 binding to Nrf2 peptide | 340,000 compounds, 0.15% hits | Keap1 Kelch-Nrf2 peptide fluorescence polarization, 1536-well | AID 504523 | inhibition, % at 9.4 µM; in the data active = inhibition above about 12%;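 note: human Keap1 Kelch domain with fluorescein labeled Nrf2 9mer peptide probe; 0% = neutral control wells and 100% = peptide positive control; higher means more block of Keap1 binding to Nrf2 peptide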
LANA DNA inh: KSHV C-LANA DNA binding inhibition | MBP-C-LANA/FAM-LBS DNA binding, fluorescence polarization | inhibition, % at 9 µM | 340,000 compounds, 0.078% hits | AID 504423;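 active = highest replicate inhibition at or above 60% at 9 µM, even if other replicates fall short; inactive = all replicates below 60% inhibition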;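 note: 0% = neutral control wells and 100% = 4 µM acridine orange control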
RTF Ca sens inh: cardiac RTF calcium desensitization. AID 493244. inhibition, % at 7.15 µM. P19429+P45379. IANBD-labeled cardiac RTF, Ca2+ fluorescence. 340,000 compounds, 0.12% hits;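 active = inhibition above the mean inhibition of all tested compounds plus 3 SD, cut at about 17% in these data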;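 note: assay run at fixed EC70 calcium of 1.6 mM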
eLon inh: inhibitors of E. coli Lon protease | P0A9M0 | AID 602123 | purified E. coli Lon protease, fluorescence polarization | 360,000 compounds, 0.42% hits | inhibition, % at 7.94 µM; in the data active = inhibition above about 13%, passing the limit was not always enough;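 note: 0% = enzyme with probe and DMSO and 100% = no enzyme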
Target sequence (P0A9M0 whole entry, looked up): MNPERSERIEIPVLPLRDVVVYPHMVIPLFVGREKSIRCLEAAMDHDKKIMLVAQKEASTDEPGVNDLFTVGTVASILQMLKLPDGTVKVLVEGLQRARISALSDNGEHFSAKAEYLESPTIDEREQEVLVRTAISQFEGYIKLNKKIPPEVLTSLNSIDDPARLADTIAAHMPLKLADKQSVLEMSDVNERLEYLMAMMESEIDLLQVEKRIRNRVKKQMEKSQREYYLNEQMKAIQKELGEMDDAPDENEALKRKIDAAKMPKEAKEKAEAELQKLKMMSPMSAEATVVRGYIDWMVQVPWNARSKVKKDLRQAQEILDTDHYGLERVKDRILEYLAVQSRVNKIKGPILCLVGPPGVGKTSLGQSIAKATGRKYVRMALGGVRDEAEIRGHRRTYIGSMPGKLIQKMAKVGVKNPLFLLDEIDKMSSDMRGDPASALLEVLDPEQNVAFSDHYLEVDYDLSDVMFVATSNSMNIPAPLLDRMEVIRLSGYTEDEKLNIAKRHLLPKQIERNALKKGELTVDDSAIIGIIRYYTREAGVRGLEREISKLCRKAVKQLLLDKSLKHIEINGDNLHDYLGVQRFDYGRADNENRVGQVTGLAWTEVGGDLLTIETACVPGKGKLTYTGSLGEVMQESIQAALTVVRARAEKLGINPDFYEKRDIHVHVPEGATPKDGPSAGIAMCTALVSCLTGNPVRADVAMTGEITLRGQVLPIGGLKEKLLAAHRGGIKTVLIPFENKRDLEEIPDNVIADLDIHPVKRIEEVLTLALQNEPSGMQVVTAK
cardiac RTF act: cardiac RTF calcium sensitization. AID 493008. IANBD-labeled TnC RTF fluorescence at EC20 calcium; 0% EC20 calcium, 100% full calcium. P19429+P45379. 340,000 compounds, 0.24% hits. activation, % at 7.2 µM;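 active = activation above the mean over all tested compounds plus 3 SD, cut at about 30% in these data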;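 note: rise in fluorescence read as greater calcium sensitivity of cardiac thin filaments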
eLon confirm: confirmation of E. coli Lon protease inhibitors. shares compounds with eLon inh. purified E. coli Lon, fluorescence polarization. inhibition, % at 7.94 µM. 1,400 compounds, 31% hits. AID 602230; in the data active = inhibition above about 16%;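 note: 0% = enzyme with probe and DMSO and 100% = no enzyme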
Active calls of the source: *; i = inactive; / = no result given; + = active, no number. Shown are actives, neighbours in structure and some others; about 0.82% of the full set was active somewhere.

SMILES | Keap1-Nrf2 PPI | LANA DNA inh | RTF Ca sens inh | eLon inh | cardiac RTF act | eLon confirm
COc1ccc(S(N)(=O)=O)cc1C(=O)NNC(=O)c1cccc(S(=O)(=O)N2CCOCC2)c1 | -0.3 | 0.4 | -1.9 | 8.8 | 0.8 | /
NNC(=O)CCn1c2ccccc2c2ccccc21 | 0.8 | -0.6 | -9.8 | 20.7* | 5.2 | -8.3
CCOC(=O)c1[nH]c(C)c(C(=O)OCC(=O)N2CCc3ccccc32)c1C | 1.3 | 0.2 | -3.4 | 138.8* | -0.1 | -12.8
C#CCNC(=O)C1=C[C@@H](c2coc3ccccc3c2=O)C[C@@H](OCCCCO)O1 | -1.6 | -1.1 | 1.4 | 18.9* | 3.3 | 29.2*
CC(C)c1cc(C(=O)N/N=C/c2c[nH]c3ccccc23)n[nH]1 | -5.1 | 0.6 | -0.6 | 24.8* | 2.5 | -7.6
NNC(=O)CNC(=O)C12CC3CC(CC(C3)C1)C2 | -5.1 | 1.0 | 1.3 | 16.6* | -0.4 | -6.7
Nc1cc2c3c(cccc3c1)C(=O)N(CCN1CCCC1)C2=O | 2.6 | 2.1 | -18.6 | 93.7* | 14.1 | 82.1*
CN(CC(=O)Nc1cccc(F)c1)C(=O)c1ccccc1-n1cnnn1 | 3.1 | -1.0 | -5.8 | -1.0 | -11.3 | /
CCOc1ccc(S(=O)(=O)N2CCCCC2)cc1NC(=O)c1ccccc1 | -0.6 | 1.2 | -5.8 | 12.1 | -9.1 | /
CCN(CC(=O)Nc1c(F)cccc1F)C(=O)c1cc2ccccc2oc1=O | -7.0 | -0.8 | -16.8 | 22.8* | -8.8 | -2.3
Brc1ccc(C2=CC(c3cccs3)n3ncnc3N2)cc1 (stereo unspecified) | 55.4* | 101.0* | i | 141.4* | 707.2* | 161.3*
CN1CCN(C(=O)c2ccc(-c3ccc(F)c(F)c3)c3ccoc23)CC1 | / | / | / | -2.8 | / | /
COc1ccc(NC(=O)CN(C)C(=O)/C=C/c2ccc(OCc3ccccc3)cc2)cc1 | 0.3 | -1.3 | -3.3 | 19.2* | 0.2 | -7.7
O=C(N/N=C/C1C(c2ccccc2)C1(Cl)Cl)c1cccc(Cl)c1 (stereo unspecified) | -6.1 | 1.1 | 0.9 | 22.3* | 4.4 | -1.9
CCOc1c2ccccc2nn1CCO | 3.9 | 1.3 | 6.9 | 28.7* | 4.7 | -76.6
O=C(Nc1cccc(O)c1)C1CCCN1C(=O)OCc1ccccc1 (stereo unspecified) | -5.3 | -2.7 | -7.1 | 17.8* | 4.8 | -9.9
Cc1ccc(-c2[nH]c3cc(C(N)=O)ccc3c(=O)c2O)cc1 | 0.3 | 0.1 | -1.5 | 76.1* | -3.5 | 45.8*
Cc1nc(CCNC(=O)CC2C(=O)NCCN2CC(C)(C)C)nc2c1CCC2 (stereo unspecified) | -3.2 | 0.5 | 2.7 | 22.0* | 0.3 | 12.0
COC(=O)C1CCN(C(=O)COC(=O)C2CCN(S(=O)(=O)c3c(Cl)cccc3Cl)CC2)CC1 | 3.7 | -1.5 | -11.3 | -9.0 | -6.3 | /
Nc1nc(N=Nc2ccc(O)cc2)cc(=O)[nH]1 | / | / | / | 66.8* | / | 35.4*
O=C(CSc1nnc(-c2ccc(F)cc2)n1-c1ccccc1)NCCN1C(=O)CSC1=O | -0.6 | 2.3 | -6.0 | -4.8 | 4.9 | /
Cc1cc(Br)cn2c(Cc3cccc(F)c3)c(-c3ccc(F)cc3)nc12 | / | / | / | 4.0 | / | /
CCOc1ccc(C2C(C(=O)c3cccs3)=C(O)C(=O)N2Cc2cccnc2)cc1OC (stereo unspecified) | -5.9 | -0.1 | -10.1 | 5.2 | 5.2 | /
Clc1ccc2nc(-c3ccccc3)c(Cc3ccsc3)n2c1 | / | / | / | 17.7* | / | 12.1
C[C@@H]1CN([C@H](C)CO)S(=O)(=O)c2ccc(Br)cc2O[C@H]1CN(C)C(=O)C1CCCCC1 | / | / | / | -5.6 | / | /
SMILES | Keap1-Nrf2 PPI | LANA DNA inh | RTF Ca sens inh | eLon inh | cardiac RTF act | eLon confirm
C=CCOc1ccc(CNCC2CCCO2)cc1 (stereo unspecified) | -0.5 | -1.7 | -18.0 | 54.5* | 0.0 | 4.5
Cc1ccc(CNC(=O)c2ccc3c(=O)c(O)c(-c4ccc(C)cc4)[nH]c3c2)cc1 | 2.8 | 1.8 | -2.5 | 0.1 | -2.8 | /
O=C(NCCc1ccccc1)C1CCN(S(=O)(=O)N2CCCCCC2)CC1 | -7.6 | 2.1 | -0.8 | 35.1* | -0.2 | 18.8*
Cc1ccc(F)c(N=Cc2c(O)c3ccccc3oc2=O)c1 | 0.2 | -0.7 | -2.6 | 0.6 | -0.9 | /
Cc1cc(C)n2nc(C)c(Br)c2n1 | -3.6 | -0.9 | -3.3 | 2.2 | 7.2 | /
Cc1ccc(S(=O)(=O)Nc2cc3c(C(=O)Nc4ccccc4)c(C)oc3c3ccccc23)cc1 | -1.7 | 0.4 | 4.5 | 25.2* | 3.2 | 40.2*
CCCCNC(=O)C1(C)CCCCN1C(=O)c1sccc1C (stereo unspecified) | / | / | / | 21.6* | / | -1.4
CCN(CC)C(=O)CSc1nnc2nnc3cc(Cl)ccc3n12 | 5.8 | 6.0 | -14.2 | 54.5* | 4.4 | 41.5*
COc1cccc(/C=N/Nc2nc3ccccc3[nH]2)c1O | -6.0 | 0.3 | -1.3 | -4.3 | -4.9 | /
CN1CCN(C(c2ccc(F)cc2)c2ccc3cccnc3c2O)CC1 (stereo unspecified) | -4.9 | -0.4 | 6.8 | 25.5* | -6.3 | -2.8
O=C1OC(Nc2cc(Br)cc3cccnc23)c2ccccc21 (stereo unspecified) | -0.8 | 1.3 | -1.9 | 42.4* | -0.4 | -3.8
CC(C)(C)n1nnnc1C(c1ccccc1)N1CCN(c2ccccn2)CC1 (stereo unspecified) | / | / | / | -4.6 | / | /
COc1ccccc1N(CC(O)CN1CCC(C)CC1)S(=O)(=O)c1ccccc1 (stereo unspecified) | -3.3 | 1.6 | 3.5 | 4.9 | 0.2 | /
COc1ccc(NC(=O)C2CC3CCC2C3)c(OC)c1 (stereo unspecified) | / | / | / | 1.6 | / | /
COC(=O)c1ccccc1S(=O)(=O)N1CCC(C(=O)NCc2ccco2)CC1 | -4.1 | 2.0 | 1.6 | -1.9 | -3.0 | /
Cc1nc(Nc2ccc(Cl)cc2)c(C#N)c(=O)[nH]1 | -3.2 | -0.8 | -6.0 | 19.1* | 1.0 | -0.1
O=C1N=c2ccccc2=C1c1sc(=S)n(NC(=O)c2cccc(O)c2)c1O | 1.2 | -0.9 | 0.0 | 4.0 | -3.7 | /
Cc1ccc(NC(=O)COC(=O)CCc2c[nH]c(=O)[nH]2)cc1 | 6.8 | 5.7 | -4.2 | 31.0* | 4.5 | 52.2*
Nc1nnnn1/N=C/c1cc(Cl)ccc1O | 3.1 | 1.8 | -15.4 | 26.7 | 3.6 | /
CCc1ccc(NC(=O)CSCc2nc(N)nc(Nc3ccccc3CC)n2)cc1 | -0.1 | 0.1 | 5.2 | -9.3 | -4.2 | /
Cc1ccc(/C=C/C(=O)Nc2cccc3cccnc23)o1 | -1.0 | 5.4 | -19.2 | 69.6* | 27.5 | 30.4*
Cc1ccc(-n2c(C)cc(C(=O)CN3CCOCC3)c2C)cc1C | -4.6 | -2.3 | -24.4 | 0.8 | 2.7 | /
CC1CCC/C(=C\Nc2ccc(C(=O)O)c(O)c2)C1=O (stereo unspecified) | -9.4 | 4.4 | -1.0 | 11.6 | 0.3 | /
